# AI-2 QS modul = modulates the Vibrio harveyi AI-2 quorum sensing system. activity change, % at 7.5 µM. AID 2094. Vibrio harveyi JMH597 AI-2 luminescence/OD600 ratio, 9 h; active compounds read low; strain lacks LuxN and CqsS sensors; 0 = neutral-control median. hit rate 0.4% among 300,000; in the data active = activity change below about -75%, passing the limit was not always enough;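 also: luminescence divided by OD600 gain over 9 h not by final OD600 alone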
# HSF1 inh = HSF1 inhibition; NIH3T3-HGL HSE-luciferase, MG132-induced, luminescence 8 h; active compounds read low; activity change, negative = inhibition, % at 7.5 µM (by protocol); hit rate 0.77% among 300,000;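 active = more than half of replicate wells show activity change below -50%, luminescence cut by over half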;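 also: luciferase reports HSF-1 transcriptional activity via heat shock element; 0% = median of DMSO wells and -100% = zero luminescence signal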
# HSP90 refold inh = HSP90 refolding inhibition in rabbit reticulocyte lysate; AID 1789; hit rate 0.91% among 290,000; luciferase refolding luminescence, 3 h; inhibition, % at 5.6 µM;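 active = inhibition above the screen-wide mean plus 3 SD, computed separately per campaign, cut at about 16% in these data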;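 also: 0% = DMSO wells and 100% = 60 µM geldanamycin wells; inhibitors lower the luminescence because luciferase stays unfolded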
# PG9 binder = PG9 antibody binding by small molecule; TR-FRET gp120-PG9 antibody binding; inhibition, % at 6.7 µM; hit rate 0.43% among 360,000; AID 624416; in the data active = inhibition above about 8.5%
# GAA850 FXN act = activators of GAA850 frataxin (FXN) promoter. HEK293 lucGAA850 FXN promoter luciferase reporter, 24 h; percent of 10 µM SAHA response. activation, % at 6 µM. hit rate 0.56% among 360,000. AID 540364;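 active = activation above the average of all compounds screened plus 3 SD, cutoff fixed separately per campaign, cut at about 7.5% in these data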;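 also: 0% = DMSO wells and 100% = 10 µM SAHA wells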
# SMARCA2 act = SMARCA2 function activation, primary screen; MG213 cells, MMTV-luciferase reporter, dexamethasone, overnight; activation, % at 9.1 µM; AID 652017; hit rate 1% among 370,000; in the data active = activation above about 7.8%;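 also: 0% = vehicle wells and 100% = reference activator wells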
# SMARCA2 conf = SMARCA2 activation, confirmation screen; shares compounds with SMARCA2 act; MG213 cells, MMTV-luciferase with dexamethasone, luminescence, overnight; MG213 cells expressing E1A, Rb sequestered; DMSO wells 0%, reference activator 100%; activation, % at 9.1 µM; hit rate 30% among 3,500; AID 652260;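 active = activation above its plate's cutoff, the mean activation of tested wells plus 3 SD, cut at about 7.9% in these data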
# GAL4-VP16 Luc = GAL4-VP16 reporter activation counter-screen | shares compounds with SMARCA2 act | HEK293 GAL4-VP16 pG5luc reporter, luciferase luminescence; scaled: DMSO wells 0%, SAHA wells 100% | activation, % at 9.1 µM | hit rate 41% among 3,500;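 active = activation above the solvent-only control well mean plus 3 SD, averaged across control plates, cut at about 5.2% in these data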
# Numbers without * were called inactive; ? = inconclusive; / = no result given. Only some compounds are listed: those with a hit (about 3.4% of all), similar ones and a draw of the others.
SMILES,AI-2 QS modul,HSF1 inh,HSP90 refold inh,PG9 binder,GAA850 FXN act,SMARCA2 act,SMARCA2 conf,GAL4-VP16 Luc
O=c1ccc(-c2ccc(S(=O)(=O)N3CCN(c4cccc(Cl)c4)CC3)o2)n[nH]1,6,7,-2,3,0,-2,/,/
CC(=O)n1c2ccccc2c2ccccc21,20,-4,-6,1,1,-4,/,/
CCOC(=O)CSc1nnc2c3ccccc3n(CC)c2n1,2,11,-1,-2,1,1,/,/
COc1cccc(-c2cnc3c(NC=O)cc(-c4cc(OC)c(OC)c(OC)c4)cn23)c1,/,/,/,0,4,-1,/,/
O=C(Cn1cnc2ccccc2c1=O)Nc1ccc2c(c1)OCCO2,-69,18,1,0,1,8.0*,6,12*
Cc1cc(C)c(CN2CCN(C(=O)Cn3cc(C)c(=O)[nH]c3=O)CC2)c(C)c1,/,/,/,-2,/,-1,/,/
Cc1cccn2c(=O)c3cc(C(=O)NCCN4CCOCC4)c(=N)n(CCc4ccccc4)c3nc12,20,-3,0,1,2,11*,2,1
CCCS(=O)(=O)NC(=O)C1(C)CCN(C(=O)c2nc(C)oc2C)C1 (configuration not stated),/,/,/,-1,0,8.0*,0,1
CCN(CC)CCNC(=S)Nc1ccc2nc(N3CCCC3)cc(C)c2c1,16,7,3,0,2,9.6*,15*,0
Brc1ccc(Cn2c(-c3cncs3)nc3ccccc32)cc1,15,25,0,1,4,8.8*,7,2
C=CCn1c2ccccc2c(=O)c2cc(C#Cc3ccsc3)ccc21,15,11,2,/,/,/,/,/
CC(=O)c1cccc(NC(=S)NC(=O)C(C)C)c1,43,2,0,-1,1,8.7*,-1,0
COCc1cc(C)nc(N/N=C/c2ccc(Cl)c(Cl)c2)c1C#N,6,2,-2,-3,2,8.3*,-2,0
COc1ccc2ccccc2c1C=NNC(=O)CN1CCN(Cc2ccccc2)CC1,/,/,/,/,/,-5,/,/
O=C(CN1C(=O)c2ccccc2C1=O)Nc1ccccc1,-60,-6,-2,-1,-2,1,/,/
O=C(CCc1nnc(CCCc2ccccc2)o1)NCCCC1CCCC1,8,20,4,-2,5,9.7*,5,6.5*
COc1ccc(CC(NC(C)=O)C(=O)NC2CCN(c3nc(C)cc(C)c3C#N)CC2)cc1OC (configuration not stated),8,0,-5,-2,1,15*,3,0
CCOC(=O)c1ccc2nc(NC(=O)C(C)C)sc2c1,22,26,4,1,2,10*,8,4
CCCN(CCC)CCCNC(=S)Nc1ccc2nc(N3CCCC3)cc(C)c2c1,34,2,-4,0,1,15*,16*,-1
COC(=O)C1CN(Cc2ccc(F)cc2)CCS(=O)(=O)N1Cc1cn(Cc2ccc(F)cc2)nn1 (configuration not stated),/,/,/,/,/,-3,/,/
N=c1c2ccccc2nc2n1CCCCC2,/,/,/,1,2,-3,/,/
O=C(Cc1ccccc1)N(c1ccc(F)cc1)C1C=CS(=O)(=O)C1 (configuration not stated),20,-3,-5,1,-1,9.9*,-2,0
COc1ccc(CCN2CC(C(=O)NCCc3ccccc3)CC2=O)cc1OC (configuration not stated),16,1,-1,-2,4,8.7*,3,3
O=C(Nc1ccc(F)c(Cl)c1)c1ccccc1,/,/,/,-2,3,3,/,/
Cc1c(C(=O)NCc2ccc(C(C)C)cc2)sc(=O)n1Cc1ccc(S(=O)(=O)N(C)C)cc1,/,/,/,1,-2,-4,/,/
SMILES,AI-2 QS modul,HSF1 inh,HSP90 refold inh,PG9 binder,GAA850 FXN act,SMARCA2 act,SMARCA2 conf,GAL4-VP16 Luc
O=C(O)c1ccccc1C1Nc2ccccc2C(=O)N1CCCN1CCOCC1 (configuration not stated),22,0,4,-4,1,12*,-2,1
O=S1(=O)c2ccccc2-c2c(nnn2CC2CCCCC2)CN1C1CC1,/,/,/,/,/,-4,/,/
CCOc1ccc(NC(=O)C(c2ccccn2)N(C(=O)CCl)c2ccc(OC)cc2)cc1 (configuration not stated),8,3,-2,-2,3,9.7*,8,4
O=C(NCCc1ccccc1Cl)[C@@H]1CCCN1C(=O)[C@H](Cc1cccnc1)NC(=O)N1CCOCC1,/,/,/,-1,/,1,/,/
Cn1cccc1/C=N/NC(=O)c1cccnc1,3,/,2,1,2,8.3*,1,1
CSc1oc(-c2ccco2)nc1S(=O)(=O)c1ccc(C)cc1,21,0,8,-1,4,9.2*,0,1
O=C(Nc1ccccc1F)N1CCc2ccccc2C1,12,9,-2,-1,3,10*,2,8.0*
Cc1ccc(C2CC(=O)C=C(Nc3ccc(Cl)cc3)C2)cc1 (configuration not stated),16,-7,-2,-3,0,9.9*,-6,2
Cc1ccc(Nc2nc(N)c([N+](=O)[O-])c(NCCO)n2)cc1C,3,9,3,1,5,-1,/,/
COCCn1c(C)cc(C(=O)COC(=O)c2ccc(Br)o2)c1C,35,?,4,-4,3,2,/,/
O=C(COC(=O)c1cc(Br)c(Br)s1)NCCC1=CCCCC1,2,-9,-2,0,0,9.3*,-3,2
CC(C)C[C@H](NS(=O)(=O)c1ccc(F)cc1F)C(=O)N1CCC[C@H]1C(=O)NCc1ccccc1,/,/,/,1,/,-1,/,/
COc1ccc2c(c1)[C@]1(C(=O)N2C)C2=C(CCCC2=O)Oc2cc(C)oc(=O)c21,/,/,/,-1,/,0,/,/
COc1ccc(-c2ccc(C(=O)O)o2)c([N+](=O)[O-])c1,19,0,4,2,1,-7,/,/
CC(C)CCNC(=O)C1(C)CCN1Cc1ccc2ccccc2c1 (configuration not stated),/,/,/,-1,0,-8,/,/
COc1cc(/C=N/n2cnnc2)ccc1OCc1ccccc1,9,-3,0,-4,6,8.1*,5,0
S=c1[nH]nc(-c2n[nH]c3c2CCC3)n1N=Cc1ccc(Br)s1,/,/,/,/,/,0,/,/
COC(=O)C(Cc1ccc(O)cc1)N1Cc2ccccc2C1=O (configuration not stated),18,6,-3,-3,7,9.1*,6,9.3*
